SMILES strings stand for the structures. Where “and” joins values, the source holds several entries; their conditions need not be identical. Equal entries are not always repeated. In all, about 360,000 compounds went through this assay and about 16,000 (4.4%) were called active. Inconclusive results (about 9%) are left out. The sample as a whole holds a higher share of actives than the screen did. A number with no mark means an inactive call. Calls come from the whole dose curve; as a rule, active = well fitted inhibition curve with a large enough effect; inconclusive = small, poorly fitted or top-dose-only effect; inactive = no such curve, though single readings can be large or run the other way.
% is set by controls: 0 for no effect and ±100 for the full control effect; potency is the fitted concentration of half-maximal effect.

Chain of Bromodomain adjacent to zinc finger domain protein 2B (Homo sapiens) (Q9UIF8 whole entry, looked up, the tested form may be a part): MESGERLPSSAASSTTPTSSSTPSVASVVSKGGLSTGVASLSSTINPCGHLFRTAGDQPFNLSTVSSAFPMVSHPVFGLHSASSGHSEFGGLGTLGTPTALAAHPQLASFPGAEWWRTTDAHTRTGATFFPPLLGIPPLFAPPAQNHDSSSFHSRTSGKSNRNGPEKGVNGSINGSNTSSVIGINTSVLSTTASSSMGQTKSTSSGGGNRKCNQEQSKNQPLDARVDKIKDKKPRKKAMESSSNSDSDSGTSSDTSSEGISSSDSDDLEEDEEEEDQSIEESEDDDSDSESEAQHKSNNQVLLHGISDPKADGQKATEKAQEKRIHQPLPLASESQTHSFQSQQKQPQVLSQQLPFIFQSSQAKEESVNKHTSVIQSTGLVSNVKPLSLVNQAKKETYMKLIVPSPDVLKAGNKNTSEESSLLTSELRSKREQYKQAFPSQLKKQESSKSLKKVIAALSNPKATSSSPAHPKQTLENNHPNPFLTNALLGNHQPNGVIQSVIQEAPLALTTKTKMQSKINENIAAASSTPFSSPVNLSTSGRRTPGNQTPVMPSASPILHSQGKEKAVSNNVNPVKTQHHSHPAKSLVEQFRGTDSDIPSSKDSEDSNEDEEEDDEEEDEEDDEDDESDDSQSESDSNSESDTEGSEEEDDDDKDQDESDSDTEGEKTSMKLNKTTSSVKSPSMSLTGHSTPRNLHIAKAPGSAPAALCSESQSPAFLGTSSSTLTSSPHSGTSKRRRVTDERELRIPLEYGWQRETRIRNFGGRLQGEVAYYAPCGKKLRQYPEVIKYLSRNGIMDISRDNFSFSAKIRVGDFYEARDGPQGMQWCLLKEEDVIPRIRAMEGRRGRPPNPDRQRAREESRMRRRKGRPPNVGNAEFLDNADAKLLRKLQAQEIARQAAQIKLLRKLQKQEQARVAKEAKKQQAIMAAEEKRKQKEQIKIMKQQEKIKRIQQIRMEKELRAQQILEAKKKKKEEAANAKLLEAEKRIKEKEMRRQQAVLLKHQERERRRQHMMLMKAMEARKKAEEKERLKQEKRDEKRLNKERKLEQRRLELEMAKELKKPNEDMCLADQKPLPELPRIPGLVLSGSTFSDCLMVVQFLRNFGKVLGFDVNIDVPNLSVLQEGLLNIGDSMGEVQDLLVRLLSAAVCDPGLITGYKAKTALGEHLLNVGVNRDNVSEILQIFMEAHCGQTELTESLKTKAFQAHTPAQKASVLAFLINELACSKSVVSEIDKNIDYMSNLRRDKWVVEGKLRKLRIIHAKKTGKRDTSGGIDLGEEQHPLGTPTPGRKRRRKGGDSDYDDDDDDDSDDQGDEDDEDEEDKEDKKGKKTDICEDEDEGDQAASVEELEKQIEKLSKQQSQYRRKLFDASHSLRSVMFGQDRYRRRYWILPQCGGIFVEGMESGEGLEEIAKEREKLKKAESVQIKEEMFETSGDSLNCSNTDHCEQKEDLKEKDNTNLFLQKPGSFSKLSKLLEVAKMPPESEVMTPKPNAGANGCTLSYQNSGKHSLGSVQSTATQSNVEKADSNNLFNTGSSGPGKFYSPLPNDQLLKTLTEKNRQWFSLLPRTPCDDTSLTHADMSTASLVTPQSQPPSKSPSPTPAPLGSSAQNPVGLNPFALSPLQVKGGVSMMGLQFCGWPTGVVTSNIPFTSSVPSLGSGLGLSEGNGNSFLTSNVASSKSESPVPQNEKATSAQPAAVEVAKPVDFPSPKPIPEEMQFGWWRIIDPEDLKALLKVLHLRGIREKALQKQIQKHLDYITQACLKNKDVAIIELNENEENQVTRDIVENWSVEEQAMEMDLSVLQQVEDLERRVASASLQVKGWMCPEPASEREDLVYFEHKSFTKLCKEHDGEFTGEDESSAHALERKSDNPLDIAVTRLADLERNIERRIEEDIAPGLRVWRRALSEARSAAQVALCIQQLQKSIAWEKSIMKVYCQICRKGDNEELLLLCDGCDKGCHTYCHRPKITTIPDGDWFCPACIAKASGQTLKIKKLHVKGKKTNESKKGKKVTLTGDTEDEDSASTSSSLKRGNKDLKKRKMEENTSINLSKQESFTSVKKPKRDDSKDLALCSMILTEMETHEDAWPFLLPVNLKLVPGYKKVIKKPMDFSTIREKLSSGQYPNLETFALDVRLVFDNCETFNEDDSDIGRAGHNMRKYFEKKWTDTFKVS

The assay deals with Bromodomain adjacent to zinc finger domain protein 2B (Homo sapiens) (UniProt Q9UIF8). The experiment in a line: qHTS Assay for Inhibitors of BAZ2B. Note: nearly all actives have a fitted effect of over 60% in size. As to conditions: AlphaScreen BAZ2B-H3K14Ac peptide displacement; series mostly up to 114 µM; activity change, negative = inhibition: at the top concentration. An excerpt:
BAZ2B (bromodomain adjacent to zinc finger domain, 2B) belongs to a family of ubiquitously expressed bromodomain containing proteins, which biological function has not yet been elucidated. […] The interaction of BAZ2B with ISWI mediated by the BAZ1 motif has recently been described. […] The protocol is based on the AlphaScreen (PerkinElmer) displacement assay developed by NCGC [5], but uses the peptide ligand Biot-H3K14Ac, a high affinity binding partner for BAZ2B, in an AlphaScreen format. Although AlphaScreen has significant advantages with its utility in a variety of epigenetic target assays, the primary screening data provided in this deposition should be used with caution due to the prevalence of screening artifacts. The top compound concentration tested was 110uM in this assay, which increases number of actives and potential artifacts. An AlphaScreen counterscreen is highly recommended to be run against any putative actives to eliminate non-specific artifacts. Alternatively, one can use other AlphaScreen assays in PubChem to filter out promiscuous hits. Eberharter, A. et al. ACF1 improves the effectiveness of nucleosome mobilization by ISWI through PHD-histone contacts. The EMBO journal 23, 4029-4039. 2004. PMID: 15457208 [2] Jones, M.H. et al. A novel family of bromodomain genes. Genomics 63, 40-45. 2000. PMID: 10662543 [3] Yasgar, et al. Compound Management for Quantitative High-Throughput Screening. JALA. 2008 Apr;13(2):79-89. PMID: 18496600 [4] Inglese, et al. Quantitative high-throughput screening: a titration-based approach that efficiently identifies biological activities in large chemical libraries. Proc Natl Acad Sci. 1;103(31):11473-8. 2006. PMID: 16864780 [5] Quinn et al. A chemiluminescence-based method for identification of histone lysine methyltransferase inhibitors. Mol Biosyst 6(5): 782-8. 2010. PMID: 20567762 [6] Baell,Holloway. New substructure filters for removal of pan assay interference compounds (PAINS) from screening libraries and for their exclusion in bioassays. J Med Chem. 53(7):2719-40. 2010. PMID: 20131845 NIH Molecular Libraries Probe Production Network [MLPCN] NIH Chemical Genomics Center [NCGC] Structural Genomics Consortium (SGC) NIH Grant: 5U54 MH084681-02
To each well of a 1,536w plate, 2ul of BAZ2B protein (final 50nM) and 1ul biotinylated histone peptide acetylated at Lys14 [b-H3(5-23)K14Ac] (final 50nM) were added in 1x PBS buffer, pH 7.4, containing 0.01% Tween-20, using a nanoliter dispenser. Formation of a protein-peptide complex proceeded at room temperature for 30 min. A Kalypsys pin-tool was employed to transfer 23 nL of library compound solution in DMSO to each well. Following a 30 min incubation of the protein-peptide complex with compounds at room temperature, a mixture of 40 ug/mL each streptavidin-coated donor and nickel chelate acceptor AlphaScreen beads (final 10 ug/mL) were added in a 1ul dispense for a final volume of 4ul. A brief centrifugation followed (1000rpm, 1 min) and were then incubated protected from the light for 20 min at room temperature. Plates were read on an EnVision multilabel plate reader using the 1,536 plate HTS AlphaScreen aperture (excitation time 80 ms, measurement time 240 ms).
`CS(=O)(=O)N(CC(=O)N1CCN(Cc2ccccc2)CC1)c1ccc2c(c1)OCCO2`: the “activity change, negative = inhibition” value is 9.43%.

For the compound `Oc1cccc(/C=N/Nc2ccc(Cl)nn2)c1O`, the Potency was 8.91 µM (active).

Turning to `O=C(NNS(=O)(=O)c1ccc(F)cc1)c1cnccn1`, the Potency was 79.4 µM (active).

`O=C(CCS(=O)(=O)c1ccccc1)N(Cc1cccnc1)c1nc2c(F)cccc2s1`: the “activity change, negative = inhibition” value is -1.19%.

On to `O=C(CSc1nnc(COc2ccc(Cl)cc2)n1Cc1ccco1)N1CCNC1=O`, for which the “activity change, negative = inhibition” value was -2.72%.

Take `O=C(Nc1nnc(C2CC2)s1)c1ccccn1`: the Potency was 5.62 µM (active).

For the compound `Cc1ccc(-c2cnc(C3CC3)o2)cc1S(=O)(=O)Nc1cccc(C)c1C`, the “activity change, negative = inhibition” value was -29.3%.

For the compound `CC(=O)Nc1ccc(/C=C/C(=O)c2ccccc2)cc1`, the “activity change, negative = inhibition” value was -0.126%.

In the case of `OCCNCc1cccc(OCc2ccccc2Cl)c1`, the “activity change, negative = inhibition” value is -19%.

Take `COCCn1c(SCC(=O)c2cc(C)ccc2C)nc2cc(C(=O)NC3CCCC3)ccc2c1=O`: the “activity change, negative = inhibition” value is -11.7%.

On to `COc1ccc(C(=O)Nc2ccccc2C(=O)N2CCN(c3ccccc3)CC2)cc1`, for which the “activity change, negative = inhibition” value is -20.7%.

On to `CCOc1ccc(-n2c(O)c(/C=N/Nc3nc(C)cc(C)n3)c3ccccc3c2=O)cc1`, for which the “activity change, negative = inhibition” value was -7.49%.

In the case of `COc1cc(-c2noc(-c3ccc(N4CCCC4)c([N+](=O)[O-])c3)n2)cc(OC)c1OC`, the “activity change, negative = inhibition” value was -9.72%.

In the case of `COc1ccccc1CNC(=O)CCn1c(=O)c2ccccc2n(CC(=O)Nc2ccc(Br)cc2F)c1=O`, the “activity change, negative = inhibition” value was -9.92%.

In the case of `O=c1[nH]c(=S)[nH]c2[nH]c(=S)[nH]c12`, the Potency was 28.2 µM (active) and 22.4 µM (active).

With `Cc1cccc(NC(=O)c2cccc(S(=O)(=O)N3CCCC3)c2)n1`, the “activity change, negative = inhibition” value is -4.94%.

As for `N#C/C(=C/c1cccc([N+](=O)[O-])c1)c1nnc2n1CCCCC2`, the “activity change, negative = inhibition” value is -6.09%.

In the case of `Cc1nn2c(=O)cc(COC(=O)CNC(=O)c3ccc(F)cc3)nc2s1`, the “activity change, negative = inhibition” value was -23.7%.

Turning to `COc1ccc(OCCn2ccnc2C)cc1`, the Potency is 56.2 µM (active).

Regarding `Cc1ccccc1CNC(=O)CCc1cn(Cc2ccccc2C)c2ccccc12`, the “activity change, negative = inhibition” value was -10.3%.

In the case of `C#CCOCCOCCOCCNc1nc(N2CCN(C(=O)[C@H](CCCCN)n3cc([C@@H](N)C(C)CC)nn3)CC2)nc(N2CCN(C(=O)[C@H](Cc3ccc(O)cc3)n3cc([C@@H](N)C(C)CC)nn3)CC2)n1` (some centres undefined), the Potency is 44.7 µM (active).

Take `CCc1cccc(C)c1NS(=O)(=O)c1ccc(-c2cc(C)no2)s1`: the “activity change, negative = inhibition” value was 2.64%.

As for `Nc1ccc(N=Nc2ccccc2Cl)c(N)n1`, the Potency is 25.1 µM (active).

With `S=C(NCCc1ccccc1)NCc1ccccc1Cl`, the “activity change, negative = inhibition” value was 3.82%.

For `COc1ccc(/C=N/OCC(=O)N(Cc2ccccc2)c2ccccc2C(=O)O)cc1`, the “activity change, negative = inhibition” value was -38%.

Consider `COc1ccc2c(c1)N(C)/C(=C1/SC(=S)N(NC(C)=O)C1=O)S2`, for which the “activity change, negative = inhibition” value was -7.93%.

Take `Cc1ccnc(SCC(N)=O)n1`: the “activity change, negative = inhibition” value is -21.5%.

As for `O=C(C1=C(O)C(=O)N(Cc2ccccc2)C1c1ccco1)c1ccco1` (centres undefined), the “activity change, negative = inhibition” value was -32.8%.

Consider `COc1ccc(C(=O)Nc2cccc(C(=O)OCc3cc(=O)n4c5c(sc4n3)CCCC5)c2)cc1`, for which the “activity change, negative = inhibition” value was -3.18%.

Regarding `O=C(NCc1cccc(CNC(=O)Nc2cccc(O)c2)c1)Nc1cccc(O)c1`, the “activity change, negative = inhibition” value is -18.9%.

For the compound `COc1ccc(-c2onc(C)c2C)cc1S(=O)(=O)NCc1cccs1`, the “activity change, negative = inhibition” value is -0.451%.

As for `O=C(CNCCC1=CCCCC1)Nc1ccccc1N1CCCCCC1`, the Potency is 56.2 µM (active).

For `Cc1ccc(S(=O)(=O)N2[C@@H](c3ccccc3F)C(C(=O)O)=CC[C@H]2c2ccc(Cl)cc2)cc1`, the “activity change, negative = inhibition” value is -5.93%.

On to `CCOc1cc(CN2CCN(C(=O)CC(C)C)CC2)ccc1OC`, for which the “activity change, negative = inhibition” value was 14.7%.

For the compound `COc1ccc(/C=C2\SC(=O)N(CCC(=O)NCCCn3ccnc3)C2=O)cc1`, the “activity change, negative = inhibition” value is -34.5%.

As for `C=C(C)C(=O)Nc1cccc(C2=NOC3(C2)C[C@H](C(N)=O)N(C(=O)C(c2ccccc2)c2ccccc2)C3)c1` (some centres undefined), the Potency was 25.1 µM (active).

With `Cc1ccc(F)cc1NC(=O)CCSc1nc(-c2ccco2)cc(C(F)(F)F)n1`, the “activity change, negative = inhibition” value was -4.98%.

Consider `CCN(CC)S(=O)(=O)c1ccc(C(=O)N=c2sc3cccc(OC)c3n2C)cc1`, for which the “activity change, negative = inhibition” value is -2.25%.

Take `COc1cccc(-n2cc(C(=O)NCc3cccc(Cl)c3)c3ccccc3c2=O)c1`: the “activity change, negative = inhibition” value is -37.4%.

As to `CCC(=O)N1CCc2cc(CNS(=O)(=O)c3ccc(Br)s3)ccc21`, the “activity change, negative = inhibition” value was 4%.

Regarding `Cc1cccc(N2CCN(C3=C(c4ccccc4)C(=O)c4ccccc43)CC2)c1C`, the Potency is 2.24 µM (active).

Turning to `Nc1nnnn1/N=C/c1cccs1`, the “activity change, negative = inhibition” value is -1.18%.

As to `CN1CCN(c2ccc(NC(=O)c3ccccc3)cc2)CC1`, the “activity change, negative = inhibition” value was -15.9%.

On to `CC(C)(C)OC(=O)N/N=C/c1cn(-c2ccccc2)nc1-c1cccnc1`, for which the “activity change, negative = inhibition” value was 3.33%.

For `COc1ccc(-c2nc3sc(CCNS(=O)(=O)c4ccc(F)c(C)c4)c(C)n3n2)cc1`, the “activity change, negative = inhibition” value was -4.23%.

Take `COc1cccc(NC(=O)CN(C)C(=O)/C=C/c2cn(-c3ccccc3)nc2-c2cccs2)c1`: the “activity change, negative = inhibition” value was -36.5%.

Regarding `COCCN(Cc1ccco1)C(=O)Cn1ncc2c([nH]c3ccccc32)c1=O`, the “activity change, negative = inhibition” value was -17.6%.

For the compound `COc1ccc(NC(=O)CSc2nc3ccccc3c(=O)n2C)cc1`, the “activity change, negative = inhibition” value is 12.4%.

Take `Cc1cc(/C=C2/SC(=O)N(CC(=O)N3CCCC3)C2=O)c(C)n1C`: the “activity change, negative = inhibition” value is -31.3%.
